{
  "source": "PubChem BioAssay AID504834",
  "about": "(National Center for Advancing Translational Sciences (NCATS), 2011)",
  "note": "Hit rate of the full screen: of about 320,000 compounds, about 22,000 (6.9%) were called active. About 27% were inconclusive and are not listed. The sample holds actives, similar compounds and a random draw of the others, so the mix is not that of the screen. Unmarked numbers belong to inactive results. The call rests on the fitted dose curve; in most records, active means well fitted inhibition curve with a large enough effect; inconclusive means small, poorly fitted or top-dose-only effect, or another doubt; inactive means no such curve, though single readings can be large or run the other way. On the % scale 0 is the no-effect control and ±100 the full control effect; potency means the concentration at half of the fitted maximal effect.",
  "data": [
    {"assay": "Primary qHTS for delayed death inhibitors of the malarial parasite plastid, 96 hour incubation", "settings": "P. falciparum luciferase reporter growth; series mostly up to 28.7 µM; activity change, negative = inhibition: at the top concentration", "summary_of_the_method": "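Two parasite generations (96 h, 37 C, 5% CO2) of compound exposure in infected erythrocytes (0.05% parasitemia, 2% hematocrit). Luciferase-reporter P. falciparum; decreased luminescence indicates inhibited growth, aimed at apicoplast-acting delayed death.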", "units": {"activity change, negative = inhibition": "%"}, "values": [
      {"smiles": "O=C(NCc1cccnc1)Nc1ccccc1F", "activity change, negative = inhibition": 2.75},
      {"smiles": "C=C(C)COc1ccc(-c2n[nH]c(C)c2-c2ccccc2OC)c(O)c1", "Potency": "11.7 µM (active)"},
      {"smiles": "CCOc1ccc(N2CC(C(=O)NCCN3C(=O)S/C(=C\\c4cccnc4)C3=O)CC2=O)cc1", "note": "(centres undefined)", "activity change, negative = inhibition": 14.5},
      {"smiles": "COc1ccccc1N1CCN(Cc2cc(OC)c3c(c2)OCO3)CC1", "activity change, negative = inhibition": -8.21},
      {"smiles": "COc1cccc2cc(-c3cc(=O)oc4cc(C)c(O)cc34)oc12", "Potency": "13.1 µM (active)"},
      {"smiles": "COc1ccc(CCNC(=O)CN2C(=O)CCSc3ccccc32)c(OC)c1", "activity change, negative = inhibition": -12.9},
      {"smiles": "CC(C)C(C(=O)NCc1ccco1)N(CC1CCCO1)C(=O)CNS(=O)(=O)c1ccc(F)cc1", "note": "(centres undefined)", "activity change, negative = inhibition": -19.1},
      {"smiles": "CCCSc1nc2c(c(=O)n(C)c(=O)n2C)n1Cc1ccc(C)cc1", "Potency": "13.1 µM (active)"},
      {"smiles": "COc1cccc(NC(=O)Cn2c3ccccc3c3nc4n(c(=O)c32)CCS4)c1", "activity change, negative = inhibition": 29.2},
      {"smiles": "O=C(NCC1(N2CCCCC2)CCCCC1)c1ccc(NS(=O)(=O)c2ccc(F)cc2)cc1", "Potency": "10.4 µM (active)"},
      {"smiles": "CN1CCN(C2=NCCO2)CC1", "activity change, negative = inhibition": 6.75},
      {"smiles": "O=C(CSc1ccccc1)Nc1nnc(/C=C/c2ccccc2)s1", "activity change, negative = inhibition": -19.1},
      {"smiles": "Cc1cccc2sc(N(CCCN(C)C)C(=O)CCS(=O)(=O)c3ccccc3)nc12", "activity change, negative = inhibition": 5.57},
      {"smiles": "Cc1ccc(S(=O)(=O)NCC(=O)N(CC(=O)NCC2CCCO2)c2cccc(F)c2)cc1", "note": "(centres undefined)", "activity change, negative = inhibition": 38.5},
      {"smiles": "CCOc1ccc(S(=O)(=O)N2CCN(C(=S)NCC3CCCO3)CC2)cc1", "note": "(centres undefined)", "Potency": "2.94 µM (active)"},
      {"smiles": "COc1ccc(Cl)cc1C(=O)NNC(=S)NC1CCCC1", "activity change, negative = inhibition": 35},
      {"smiles": "COc1ccc(/C=N/OCc2ccccc2C#N)c(OC)c1", "activity change, negative = inhibition": 135},
      {"smiles": "CCOC(=O)c1ccc(NC(=O)c2ccc(NC(=O)C3CCCO3)cc2)cc1", "note": "(centres undefined)", "activity change, negative = inhibition": -3.56},
      {"smiles": "O=C(c1cc(COc2ccc(F)cc2F)on1)N1CCOCC1", "activity change, negative = inhibition": -3.11},
      {"smiles": "Cc1ccc(C(=O)N2CC(=O)Nc3ccc(F)cc3C2c2ccc(F)cc2)cc1", "note": "(centres undefined)", "Potency": "1.47 µM (active)"},
      {"smiles": "Cc1nn(-c2ccccc2)c(C)c1NC(=O)COc1ccc(Cl)cc1Cl", "activity change, negative = inhibition": 8.25},
      {"smiles": "O=C(Nc1ccncc1)c1ccc([N+](=O)[O-])cc1Cl", "activity change, negative = inhibition": 38.2},
      {"smiles": "O=S(=O)(NC1CC2CCC1C2)c1ccc(Cl)cc1", "note": "(centres undefined)", "activity change, negative = inhibition": -11.6},
      {"smiles": "O=C(NCc1ccccc1Cl)C1CCN(c2ncnc3c2nc2n3CCCCC2)CC1", "activity change, negative = inhibition": 17.6},
      {"smiles": "COc1ccc(NS(=O)(=O)c2ccc(N3CCN(CCO)CC3)c([N+](=O)[O-])c2)cc1", "activity change, negative = inhibition": -11.6},
      {"smiles": "COc1ccccc1N(CC(=O)Nc1ccccc1C(=O)N1CCCC1)S(C)(=O)=O", "Potency": "9.28 µM (active)"},
      {"smiles": "Cc1cccc(OCC(O)CN2CCN(S(=O)(=O)c3ccc(C)cc3C)CC2)c1", "note": "(centres undefined)", "Potency": "6.57 µM (active)"},
      {"smiles": "Cc1ccc(S(=O)(=O)Oc2ccc(/C=N/NC(=O)c3ccncc3)cc2)cc1", "activity change, negative = inhibition": 40.8},
      {"smiles": "Cc1nn(-c2ccccc2)c(=O)c2noc(C)c12", "activity change, negative = inhibition": 24.6},
      {"smiles": "O=C(NCc1cccnc1)c1ccccc1NC(=O)c1c(F)cccc1F", "activity change, negative = inhibition": 1.54},
      {"smiles": "CCCc1nc2c(C)cc(-c3nc4ccccc4n3C)cc2n1Cc1ccc(-c2ccccc2C(=O)O)cc1", "Potency": "1.51 µM (active)"},
      {"smiles": "O=C(c1ccc2c(c1)OCO2)N1CCOCC1", "activity change, negative = inhibition": -7.41},
      {"smiles": "O=[N+]([O-])c1ccc2c(c1)C(O)n1nc(-c3ccccc3)nc1S2", "note": "(centres undefined)", "activity change, negative = inhibition": 1.28},
      {"smiles": "CN(CC(=O)Nc1ccc(Cl)cc1)C(=O)CNC(=O)c1ccc2ccccc2c1", "activity change, negative = inhibition": 34.5}
    ]}
  ]
}
